Assay results reported in PubChem BioAssay AID1159580 (chemical genetic matrix, 2015).
Several values for one entry are separate records, joined by “and”; a condition that tells them apart may be missing. Identical values can stand only once. About 2,000 (36%) of roughly 5,500 compounds were called active. Inconclusive results (about 18%) are left out. Cut-off read from the data, not from the text of the source: active = normalized growth mostly below about 0.91 (no sharp cut-off); inconclusive = no clear call, values can overlap the other calls; inactive = mostly above about 0.92. The list shows a part of the results.

Test: chemical genetic growth profiling, strain panel (AID 1159580);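 note: tested at 20 µM; growth read once vehicle control cultures reached saturation at 30 °C; 1 = growth at the plate median or of vehicle wells; lower values mean less growth of the strain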
Conditions: S. cerevisiae deletion strains, growth OD

Measured: normalized growth

NC1CONC1=O (centres undefined)
inactive: locus YAL040C, strain CLN3, hits give low values 1.01 and 0.999 | locus YCL061C, strain MRC1 (second series), hits give low values 1 | locus YDR150W, strain NUM1, hits give low values 1.01 | locus YDR363W, strain ESC2, hits give low values 1.01 | locus YER002W, strain NOP16, hits give low values 1.01 and 0.983 | locus YGR229C, strain SMI1, hits give low values 1.01 | locus YMR307W, strain GAS1, hits give low values 1.01 | locus YNL128W, strain TEP1, hits give low values 1.03 | locus YNL153C, strain GIM3, hits give low values 1.01 and 0.981 | locus YNL175C, strain NOP13, hits give low values 1.02 | locus YNL197C, strain WHI3, hits give low values 1.02 and 1 | locus YNL224C, strain SQS1, hits give low values 0.993 and 0.985 | locus YOR083W, strain WHI5 (second series), hits give low values 1.01 | locus YPL241C, strain CIN2, hits give low values 1
